Screens as filed in PubChem.
The entries come from a sample that favours hits as a whole.
VDR inh: vitamin D3 receptor (human) inhibition. VDR-SRC2-3 peptide fluorescence polarization, 2 h. P11473. Potency, µM, for inactives: max response, negative = inhibition, usual class: inhibitors. 0.93% of 400,000 active; further: on the % scale 0 is the no-effect control and ±100 the full control effect
Target sequence (P11473 whole entry, looked up): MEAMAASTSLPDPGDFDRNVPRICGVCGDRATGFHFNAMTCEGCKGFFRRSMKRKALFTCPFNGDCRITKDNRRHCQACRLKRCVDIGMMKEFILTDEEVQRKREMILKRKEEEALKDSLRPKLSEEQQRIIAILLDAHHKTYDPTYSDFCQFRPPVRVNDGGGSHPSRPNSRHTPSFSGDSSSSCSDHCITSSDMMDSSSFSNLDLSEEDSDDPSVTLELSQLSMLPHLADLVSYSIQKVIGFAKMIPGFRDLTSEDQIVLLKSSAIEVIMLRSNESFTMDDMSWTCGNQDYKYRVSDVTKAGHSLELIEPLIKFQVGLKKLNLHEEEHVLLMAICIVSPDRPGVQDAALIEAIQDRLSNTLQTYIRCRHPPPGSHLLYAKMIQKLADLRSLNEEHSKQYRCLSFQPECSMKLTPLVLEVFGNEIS
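Fluorescence polarization assay measuring small-molecule disruption of VDR binding to the coregulator peptide SRC2-3. Compounds were pin-transferred (23 nl) into the reagent mix and incubated 2 h at room temperature before reading.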
12-LOX inh: ALOX12 (human) lipoxygenase inhibition. Potency, µM (doses to about 108 µM), for the others: at the top dose activity change, negative = inhibition, hits mostly inhibitors. AID 1671190. 1.1% of 580,000 active. purified 12hLO, xylenol orange hydroperoxide absorbance; further: on the % scale 0 is the no-effect control and ±100 the full control effect
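Hydroperoxide product was detected by ferrous iron/xylenol orange as the 573 to 405 nm absorbance ratio. Arachidonic acid at 40 uM (final) was turned over for 30 min at room temperature by 150 nM human 12hLO, pH 7.0 Hepes buffer, after 15 min compound preincubation.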
Sfp PPTase inh: Sfp phosphopantetheinyl transferase inhibition | Biochemical Sfp PPTase activity, qHTS | Potency, µM, without a hit: largest response in the series, negative = inhibition, actives largely listed as inhibitors | Q9F4F7 | 3.5% of 310,000 active;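 further: the enzyme is Sfp with the accession as filed and its product quenches rhodamine fluorescence; 0% = enzyme reaction without inhibitor and -100% = no enzyme wells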
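Step 1, compound plus 15 nM Sfp-PPTase, 15 min, room temperature. Step 2, add rhodamine-CoA (5 uM) and BHQ-2-YbbR (12.5 uM). Step 3, read 525/598 nm fluorescence at 0 and 30 min.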
G9a block: blocks human histone lysine methyltransferase G9a. Q96KQ7. AID 504332. Potency, µM (series often up to 102 µM), for the others: at the highest dose activity, negative = inhibition, most hits filed as inhibitors. 8.8% of 350,000 active. G9a H3K9 monomethylation, AlphaScreen, 2 h; further: on the % scale 0 is the no-effect control and ±100 the full control effect; nearly all actives have a fitted effect of over 75% in size
Target sequence (Q96KQ7 913-1193 limits assumed): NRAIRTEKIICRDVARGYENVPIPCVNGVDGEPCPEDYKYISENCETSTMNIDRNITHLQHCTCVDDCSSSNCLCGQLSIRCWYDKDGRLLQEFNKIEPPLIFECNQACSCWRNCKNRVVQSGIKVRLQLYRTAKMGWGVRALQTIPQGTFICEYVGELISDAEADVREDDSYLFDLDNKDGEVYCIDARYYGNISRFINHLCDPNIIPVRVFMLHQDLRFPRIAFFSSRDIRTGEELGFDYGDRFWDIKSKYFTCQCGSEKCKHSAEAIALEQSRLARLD
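Step 1: enzyme (final 20 nM) with compound, 15 min RT. Step 2: substrate peptide 500 nM and SAM 20 uM, 2 h RT. Step 3: anti-H3K9me1 antibody and AlphaScreen beads, 10 min, then plate read.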
GRP78 ERSR act: inducers of ER stress response in human glioma cells; AID 602332; U87-MG GRP78 promoter luciferase reporter, 16 h; 0.02% of 420,000 active; Potency, µM, for the others: top-dose activation, actives largely listed as activators; further: series mostly up to about 76 µM; % of control where 0% means no effect; nearly all actives have a fitted effect of over 35% in size
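ERSR induction read as luciferase luminescence (Bright-Glo, 10 min at room temperature) in stably transfected human U87-MG glioma cells exposed to compounds for 16 h, using GRP78 as sensor.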
* marks the source's active call; other numbers are inactive results; ? = inconclusive; / = not tested or not shown; [ ] = remark or other dose. The call rests on the fitted dose curve; in most records, active means well fitted curve in the direction sought with a large enough effect; inconclusive means small, poorly fitted or top-dose-only effect, or another doubt; inactive means no such curve, though single readings can be large; an effect the other way counts as inactive or inconclusive. Potency means the concentration at half of the fitted maximal effect.

SMILES	VDR inh	12-LOX inh	Sfp PPTase inh	G9a block	GRP78 ERSR act
CC(=O)Nc1ccc(NCc2ccc(-c3ccccc3)cc2)cc1	23%	30%	/	/	-1%
Brc1ccc(-c2ccccc2)cc1	-1%	2%	/	-3%[0.501 µM]	-1%
S=c1[nH]nc(-c2cc(-c3ccccc3)n[nH]2)n1/N=C/c1ccc(Cl)c(Cl)c1	-8%	?	-24%	?	-1%
Cc1ccc(C(=O)N/C(=C/c2ccccc2)C(=O)NC(CC(C)C)C(=O)O)cc1 (configuration not stated)	/	-50%	/	/	/
COc1ccc(CN2CCCN(C)CC2)c(OC)c1C	4%	-19%	79µM*	/	-4%
CCCC1CCCC(=O)O1 (configuration not stated)	/	10%[176 µM]	/	/	/
CN(C)c1ccc(NC(=O)CSc2nc3ccccc3c(=O)n2C2CCCCC2)cc1	-6%	-16%	21%	7.9µM*	0%
O=C(NC[C@H]1O[C@@H](CC(=O)N2CCc3ccccc32)[C@H](O)[C@@H]1O)Nc1cccc(F)c1	/	9%[176 µM]	/	/	/
CN(C)CCCN(C(=O)c1ccc2c(c1)CCCC2)c1nc2ccc(Cl)cc2s1	-8%	?	35µM*	?	-13%
c1ccc(C2=NNC(c3ccccn3)=NN2)nc1	7%	?	13µM*	32µM*	-6%
CC(O)c1n(C)c(Cl)c[n+]1C (configuration not stated)	-24%	?	10%	11µM*	-6%
O=C(N/N=C1\CC2CC=CC12)c1ccc(O)cc1 (configuration not stated)	23%	-2%	-15%	13%	4%
NS(=O)(=O)c1ccc(-c2ccc(/C=C3\SC(=S)N(C4CCS(=O)(=O)C4)C3=O)o2)cc1 (configuration not stated)	?	-26%	?	?	-4%
CN(C)/C=C/C(=O)c1cnc(-c2cccc(Cl)c2)s1	-28%	32µM*	-6%	-49%	0%
COc1cc(C2Nc3ccccc3C(=O)N2C2CC2)ccc1O (configuration not stated)	/	-7%	/	/	/
Cc1cc(C)c(COc2ccc(/C=N/n3c(C)n[nH]c3=S)cc2)c(C)c1	-3%	?	50µM*	?	6%
Cc1ccc(NCc2nnc(SCC(N)=O)o2)c(C)c1	3%	1%	-28%	11µM*	-5%
O=C1C2C(C(=O)N1/N=C/c1ccc(N3CCCCC3)o1)C1C=CC2C12CC2 (configuration not stated)	89µM*	?	1µM*	?	-3%
CNCc1cccn1C	/	0.52µM*	/	/	/
[O-]/C(=C(\C(=S)Nc1ccc(SC(F)F)cc1)[n+]1cccc(CO)c1)c1ccc(Cl)s1	13%	-7%	?	25µM*	4%
Cc1ccccc1Oc1nc2ccccn2c(=O)c1/C=C(\C#N)c1nc2ccccc2[nH]1	-14%	-1%	/	2%[59 µM]	/
COc1ccc(N2CC(C(=O)Nc3nnc(SCC(=O)c4ccccc4)s3)CC2=O)cc1 (configuration not stated)	-14%	-14%	28µM*	13µM*	2%
C=CCNC(=S)N/N=C(\C)c1ccc(OC)cc1	-3%	40µM*	-11%	24%[59 µM]	-3%
CCN(c1ccccc1)S(=O)(=O)c1ccc(C(=O)N(CCCN(C)C)c2nc3c(C)cccc3s2)cc1	-3%	?	-15%	/	-4%
CC1=CC(C)(C)Nc2ccc(OC(=O)CN3C(=O)CCC3=O)cc21	9%	-14%	-6%	9%[12.7 µM]	-9%
SMILES	VDR inh	12-LOX inh	Sfp PPTase inh	G9a block	GRP78 ERSR act
Cc1ccccc1Nc1nnc(SCC(=O)Nc2ncc(C(F)(F)F)cc2Cl)s1	9%	12%	14%	-4%[59 µM]	-3%
O=C(NC(=S)N1CCCCC1c1cccnc1)c1ccc(Br)cc1 (configuration not stated)	15%	?	-25%	22µM*	-4%
COc1ccc(/C=C2\CCc3ccccc3C2=O)cc1CN1CCOCC1	2%	?	7%	35µM*	5%
COc1ccc(C(=O)Nc2ccc3c(c2)nc2n3CCSC2)cc1	-10%	2%	13%	50µM*	5%
Cc1ccc(-c2cc3c(n2-c2ccc(C)cc2)CC(C)(C)CC3=O)cc1	6%	-12%	/	-41%[59 µM]	0%
S=C(Nc1ccc(Oc2ccccc2)cc1)NC1CCCCCC1	2%	28µM*	-7%	45µM*	0%
Cc1ccc(S(=O)(=O)Nc2ccccc2[N+](=O)[O-])cc1	/	-10%	/	/	/
CCCCCCOc1ccc(/C=C/C(=O)c2ccc(OC)c(CSCC(=O)O)c2)cc1	/	-21%	/	/	/
CC(NC(=O)C1CCCCC1)C12CC3CC(CC(C3)C1)C2 (configuration not stated)	/	36%	/	/	/
CC(C)(C)c1ccc(C(=O)NNC(=S)NC(=O)c2cccnc2)cc1	-7%	?	9%	10µM*	1%
Cc1ccccc1-c1cc2nc(-c3ccc([N+](=O)[O-])cc3)cc(=O)n2[nH]1	-6%	?	-14%	-40%	-4%
Nc1nc(CN2CCN(c3ccccc3F)CC2)nc(Nc2ccccc2)n1	12%	-1%	3%	40µM*	-6%
CC(C)(C)c1ccc(C(=O)NC(=S)Nc2sc3c(c2C#N)CCC3)cc1	-22%	?	?	?	-3%
COc1ccc(N2CC(C(=O)Nc3nnc(SCc4ccccn4)s3)CC2=O)cc1 (configuration not stated)	-26%	-4%	-14%	50µM*	3%
COc1cccc(CN2CCC3(Cc4ccccc4NC3=O)C2)c1 (configuration not stated)	/	40µM*	/	/	/
COc1ccc([C@H]2C(C#N)=C([S-])N[C@](C)(O)[C@@H]2[n+]2ccccc2)cc1	?	0%	25µM*	14µM*	0%
CCCN1CCN(CCCNC(=O)c2ccc3c(c2)NC(=O)c2ccccc2S3)CC1	5%	-2%	7%	-10%	-4%
CCCCCCCCNC(=O)/C(C#N)=C/c1ccccc1[N+](=O)[O-]	?	-15%	-2%	40µM*	?
NS(=O)(=O)c1ccc(CCNC(=O)C2Cc3ccccc3CN2C(=O)c2ccco2)cc1 (configuration not stated)	25%	16%	7%	0%	-4%
c1ccc(CN2CCN(C(c3ccccc3)c3ccccc3)CC2)cc1	-3%	?	-23%	?	-5%
C#CCNC(=O)C[C@@H]1c2nc(NC(=O)c3ccc(C(C)(C)C)cc3)sc2C[C@@H]2[C@](C)(CO)[C@H](O)CC[C@]21C	/	-25%	/	/	/
COc1cccc(/C=N/NC(N)=S)c1OCc1ccccc1Cl	-18%	28µM*	1%	5%[59 µM]	-4%
O=C(CCS(=O)(=O)Cc1ccccc1)N1CCN(Cc2ccccc2)CC1	-6%	8%	12%	50µM*	-3%
CCOC(=O)N1CCN(c2cc(=O)n(C3CCCCC3)c(=O)[nH]2)CC1	14%	18%	3%	-1%	-4%
CCN1C(=O)CCc2cc(NC(=O)c3ccc(OC(F)(F)F)cc3)ccc21	/	5%	/	/	/
O=C(C1CC(=O)N(c2ccccc2)C1)N1CCC(c2nc3ccccc3[nH]2)CC1 (configuration not stated)	?	-17%	/	45µM*	-6%
N#C/C(=C\c1ccc(OCC(=O)N2CCOCC2)cc1)C(=O)Nc1ccccc1	/	7%	/	/	/
Cc1nn(-c2ccccc2)c(N)c1N=Nc1ccccc1	-2%	?	-2%	45µM*	0%
Cc1ccc(OCC(=O)Nc2cc(S(=O)(=O)N3CCCCC3)ccc2N2CCN(C)CC2)c(C)c1	9%	-24%	/	45µM*	-1%
